Drawing on PubChem BioAssay (NCI), this text covers growth for 29 compounds.

About 83,000 compounds went through this panel and 20% of them were active in at least one assay; those are over-represented in the sample as a whole.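 Single-dose data. Exposure time 48 hours. Values below 10 considered active.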 Unmarked numbers belong to inactive results. The source made the active and inactive calls.

Holding throughout (test): NCI-60 one-dose screen, 48 h (100 = growth as untreated, 0 = no growth, -100 = all killed)
Common to all, as to conditions: 10 µM unless noted

In assay [1] the test system is SK-MEL-2 melanoma.
The test system of assay [2] is EKVX NSCLC.
Assay [3] concerns SN12C renal.
Assay [4] concerns UO-31 renal.
The subject of assay [5] is TK-10 renal.
For assay [6], the system named is ACHN renal.
Assay [7] concerns CAKI-1 renal.
Assay [8] concerns A498 renal.
Assay [9] deals with CCRF-CEM leukemia.

On to `N#Cc1c(NCc2ccccc2)n[nH]c1Nc1ccccc1`, for which the growth in [1] was 20.7%; in assay [2] it was 52.8%; in assay [3] it was 50.8%; in assay [4], 38.5%; in [5] it was 75.5%; in assay [6], 38.1%. Further, the growth is 33.4% in [7], 79% in [8] and 18.3% in assay [9].
Consider `COc1ccc(C(=O)Nc2n[nH]c(Nc3ccccc3)c2C#N)cc1`, for which the growth in assay [1] is 110%; in assay [2], 90.1%; in assay [3], 110%; in [4], 90.7%; in assay [5] it was 99.9%; in assay [6], 99.3%. The growth in [7] is 103%; in assay [8], 108%; in assay [9] it was 114%.
As to `CC(=O)NNc1ccc2nnc(-c3ccccc3)n2n1`, the growth in assay [1] is 102%; in [2], 95.9%; in assay [3] it was 97.1%; in assay [4] it was 88.5%; in assay [5], 106%; in assay [6] it was 104%. In addition, the results for the growth in assay [7], in assay [8] and in [9] were 90.9%, 108% and 108%, respectively.
As for `COc1ccc(NC(=O)Cn2c(/C=C/c3cccc([N+](=O)[O-])c3)nc3ccccc3c2=O)cc1`, the growth in [1] is 106%; in [2] it was 87.8%; in [3], 76.1%; in [4], 22.9%; in assay [5], 72.7%; in assay [6] it was 20.3%. The figures for the growth in assay [7], in [8] and in [9] were 49.9%, 92.8% and 92.3%, respectively.
As for `CC(=O)N1CCN(Cc2ccc3c(NNC(=O)c4cnccn4)nc4cc(F)ccc4n23)CC1`, the growth was 43.5% in [1]; 16.2% in [2]; 21.4% in assay [3]; 10.6% in assay [4]; 30.3% in assay [5]; 11% in [6]. Besides, the growth in [7] was 13.1%; in assay [8] it was 50.2%; in [9], 9.27% (active).
Turning to `COc1ccc(C(=O)/C=C/c2cccc(Br)c2)cc1S(N)(=O)=O`, the growth is -26% (active) in assay [1]; -68.4% (active) in assay [2]; -79.2% (active) in assay [3]; -91.8% (active) in [4]; -91.8% (active) in [5]; -95.2% (active) in [6]. Moreover, the growth in assay [7] is -79.9% (active); in assay [8], 93.3%.
For `O=C(NNc1nc2cc(F)ccc2n2c(C(=O)N3CCN(C4CC4)CC3)ccc12)c1ncccn1`, the growth was 57% in assay [1]; 22.8% in assay [2]; 27% in [3]; 14.8% in [4]; 30.2% in [5]; 12.2% in assay [6]. The growth in [7] was 17.7%; in [8] it was 75.9%; in assay [9] it was 13.4%.
Take `CN1CCN(Cc2ccc(C(=O)Nc3cccc(C#Cc4cccc5[nH]nc(N)c45)c3)cc2C(F)(F)F)CC1`: the growth in assay [1] is -88.9% (active); in [2] it was -93.6% (active); in [3] it was -94.7% (active); in [4], -98.2% (active); in assay [5], -96% (active); in assay [6], -98.3% (active). Besides, the growth in assay [7] was -88.5% (active); in assay [8] it was -80.7% (active); in assay [9], -20% (active).
Regarding `O=C(Cn1c(/C=C/c2cccc([N+](=O)[O-])c2)nc2ccccc2c1=O)Nc1ccccc1`, the growth in [1] was 87.7%; in assay [2], 79.6%; in assay [3] it was 74.5%; in [4], 77.4%; in assay [5], 109%; in [6], 43.9%. The values for the growth in [7], in [8] and in assay [9] were 80.2%, 94.7% and 91.5%, respectively.
Turning to `O=C1Nc2ccc([N+](=O)[O-])cc2C1=Nc1ccccc1`, the growth in assay [1] is 104%; in assay [2], 95.9%; in assay [3], 89.3%; in [4] it was 69.4%; in assay [5] it was 111%; in assay [6] it was 78.2%. Moreover, the growth in assay [7] was 77.2%; in assay [8], 116%; in assay [9] it was 103%.
On to `NS(=O)(=O)c1ccc(-n2cc(-c3cccc(NC(=O)c4cc(Cl)cc(Cl)c4)c3)nn2)cc1`, for which the growth was 96.7% in assay [1]; 88.8% in [2]; 88% in assay [3]; 115% in assay [4]; 114% in assay [5]; 95.8% in assay [6]. Also, the results for the growth in [7], in assay [8] and in [9] were 94.2%, 135% and 56.7%, respectively.
For the compound `NS(=O)(=O)c1ccc(-n2cc(-c3cccc(NC(=O)c4ccc(Cl)c(C(F)(F)F)c4)c3)nn2)cc1`, the growth in [1] was 78.3%; in assay [2], 46.5%; in assay [3], 34.3%; in [4], 51%; in assay [5] it was 48.7%; in [6], 23.2%. For the same compound, the growth in [7] was 33.2%; in assay [8], 91.1%; in assay [9] it was 28.3%.
Turning to `COc1ccc(C(=O)/C=C/c2ccccc2Br)cc1S(N)(=O)=O`, the growth is 81.2% in assay [1]; -80.2% (active) in [2]; -25.6% (active) in [3]; -65.2% (active) in [4]; 3.43% (active) in assay [5]; -97% (active) in [6]. Further, the values for the growth in assay [7], in assay [8] and in assay [9] were 11.8%, 93.3% and 6.96% (active), respectively.
As for `COc1ccc(C(=O)/C=C/c2cccc(Cl)c2)cc1S(N)(=O)=O`, the growth is 80.9% in [1]; -73.5% (active) in assay [2]; -25.3% (active) in assay [3]; -67.6% (active) in assay [4]; -86.1% (active) in [5]; -89.3% (active) in [6]. In addition, the growth in assay [7] is -9.94% (active); in assay [8] it was 111%; in assay [9], 6.96% (active).
Regarding `COc1ccc(C(=O)/C=C/c2cccnc2)cc1S(N)(=O)=O`, the growth was 104% in assay [1]; 63.3% in assay [2]; 37.7% in assay [3]; 28% in assay [4]; 66.8% in [5]; 50.7% in [6]. Further, the values for the growth in assay [7], in assay [8] and in assay [9] were 52.6%, 103% and 5.54% (active), respectively.
For the compound `CN1CCN(c2ccc(C(=O)/C=C/c3ccc(Br)cc3)cc2)CC1`, the growth in assay [1] was 85.4%; in assay [2] it was 51.8%; in assay [3], 13.9%; in assay [4], 18.8%; in [5], 38.4%; in [6], 30.8%. The growth in assay [7] is 30.8%; in assay [8] it was 96%; in assay [9], 18.2%.
Take `O=C(NNc1nc2cc(F)ccc2n2c(CN3CC4CNCC4C3)ccc12)c1ccncn1` (centres undefined): the growth in assay [1] is 42.7%; in assay [2] it was 12.7%; in assay [3], 7.46% (active); in [4] it was 15.6%; in assay [5], 29.9%; in assay [6], 8.07% (active). Further, the growth in [7] was 12.1%; in assay [8] it was 59%; in assay [9], 12.7%.
For the compound `COc1ccc(C2=NN(c3ccccc3)C(c3ccc(OCc4ccccc4)c(OC)c3)C2)cc1OC` (centres undefined), the growth was 86.5% in assay [1]; 93% in assay [2]; 100% in assay [3]; 86.8% in assay [4]; 120% in [5]; 99.4% in assay [6]. The values for the growth in assay [7] and in assay [8] were 88.7% and 118%, respectively.
Consider `COc1cc(OC)cc(-c2cc3ccc(N(C)C)cc3c(=O)[nH]2)c1`, for which the growth in assay [1] is 33.6%; in assay [2], 47%; in [3], 36.7%; in [4], 52.4%; in assay [5], 79.1%; in assay [6] it was 31.2%. The growth is 34.2% in assay [7], 121% in assay [8] and 15.5% in [9].
For the compound `COc1ccc(C(=O)/C=C/c2ccc(Cl)c(Cl)c2)cc1S(N)(=O)=O`, the growth in assay [1] was 66.9%; in assay [2], 24.1%; in assay [3] it was -2.78% (active); in assay [4] it was -80.5% (active); in assay [5], 5.47% (active); in assay [6], -69.7% (active). In addition, the growth is -7.4% (active) in assay [7], 109% in assay [8] and 12.4% in [9].
With `O=C(NNc1nc2cc(F)ccc2n2c(CN3CCCCC3)ccc12)c1cnccn1`, the growth was -67.2% (active) in [1]; -78.2% (active) in assay [2]; 1.01% (active) in [3]; -72.2% (active) in assay [4]; -92.7% (active) in assay [5]; -98.3% (active) in [6]. Moreover, the figures for the growth in assay [7], in [8] and in assay [9] were -79.5% (active), -87.9% (active) and -16.2% (active), respectively.
As to `Nc1n[nH]c2cccc(C#Cc3cccc(NC(=O)c4cccc(Cl)c4)c3)c12`, the growth in assay [1] is 12.7%; in assay [2] it was 44.9%; in assay [3] it was 28.5%; in assay [4] it was 21.5%; in assay [5] it was 49.9%; in [6], 18.2%. In addition, the growth was 18.8% in assay [7], 50.4% in assay [8] and 15% in assay [9].
For `COc1cccc(/C=C/C(=O)c2ccc(OC)c(S(N)(=O)=O)c2)c1`, the growth in assay [1] is 96.5%; in assay [2], 49.4%; in [3], 14.5%; in assay [4] it was 2.53% (active); in [5], 21.2%; in assay [6] it was -40.4% (active). For the same compound, the growth in assay [7] is 26.5%; in assay [8], 115%; in assay [9], 2.26% (active).
Regarding `Cc1ccc(-c2nnc3ccc(N/N=C/c4ccccc4)nn23)cc1`, the growth in assay [1] is 102%; in [2] it was 76.9%; in [3], 101%; in assay [4], 84.5%; in assay [5], 104%; in [6], 95.4%. Moreover, the growth was 83.3% in [7], 105% in [8] and 88.8% in assay [9].
On to `COc1ccc(C(=O)/C=C/c2c(F)cccc2Cl)cc1S(N)(=O)=O`, for which the growth in assay [1] is 25.1%; in [2], 8.71% (active); in assay [3], 12.8%; in [4] it was 0.59% (active); in [5] it was 27.4%; in assay [6], -13.8% (active). Further, the values for the growth in [7], in assay [8] and in [9] were 16.4%, 74% and 6.01% (active), respectively.
Regarding `CN1CCN(c2ccc3c(c2)nc(NNC(=O)c2cnccn2)c2cccn23)CC1`, the growth in assay [1] was -69% (active); in assay [2] it was -46.8% (active); in assay [3], 0.109% (active); in assay [4], -77.9% (active); in assay [5], -74.5% (active); in assay [6] it was -85.8% (active). For the same compound, the growth in assay [7] was -74% (active); in assay [8] it was -84.7% (active); in assay [9], 13.8%.
Turning to `O=C1C(=Nc2ccc(F)c(Cl)c2)c2cccc3cccc1c23`, the growth in [1] is 97.5%; in assay [2], 75.5%; in [3], 57.3%; in [4], 38.2%; in [5] it was 111%; in assay [6] it was 32.2%. For the same compound, the values for the growth in assay [7], in assay [8] and in assay [9] were 55.4%, 118% and 6.25% (active), respectively.
Turning to `CN1CCN(c2ccc(C(=O)/C=C/c3cc(C(F)(F)F)cc(C(F)(F)F)c3)cc2)CC1`, the growth was -86.2% (active) in assay [1]; -73.2% (active) in assay [2]; -79.8% (active) in assay [3]; -92.5% (active) in [4]; -88.7% (active) in assay [5]; -99.2% (active) in assay [6]. Besides, the results for the growth in [7], in assay [8] and in assay [9] were -73.7% (active), -70% (active) and 5.57% (active), respectively.
For `O=C(Nc1ccc(C(F)(F)F)cc1)Nc1ccc2oc(=O)ccc2c1`, the growth in assay [1] was 30%; in assay [2], 12.2%; in [3] it was 7.6% (active); in assay [4] it was -10.3% (active); in assay [5] it was 36.1%; in [6], 6.95% (active). Further, the growth was 22.9% in assay [7], 27.4% in assay [8] and 16.1% in assay [9].
